# According to the supplement of paper PMC8728848:
# This excerpt belongs to a sample that is enriched for the strongest signals.
# How the values were obtained:
# Assay in all cases: glycan array binding signal (z-score within array); higher = stronger binding
# Settings in all cases: glycan notation: IUPAC condensed, linker removed
# [1] = molecular target: Fuc(a1-2)Gal(b1-4)GlcNAc(b1-2)[Fuc(a1-2)Gal(b1-4)GlcNAc(b1-4)]Man(a1-3)[Fuc(a1-2)Gal(b1-4)GlcNAc(b1-2)Man(a1-6)]Man(b1-4)GlcNAc(b1-4)GlcNAc
# How it was run: (§1)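 Arrays were curated from the Consortium for Functional Glycomics database, 3228 in total, and kept only where the protein sequence was available. Binding is expressed as a within-array Z-score. This score was averaged across arrays of the same protein sequence at different concentrations or buffers and across linkers, and negative values can be read as non-binding.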
# [2] = molecular target: Fuc(a1-2)Gal(b1-4)GlcNAc(b1-3)[Fuc(a1-2)Gal(b1-4)GlcNAc(b1-6)]GalNAc
# How it was run: as §1
# [3] = molecular target: Fuc(a1-2)Gal(b1-4)GlcNAc(b1-6)GalNAc
# How it was run: as §1
# [4] = molecular target: Fuc(a1-2)[Gal(a1-3)]Gal(b1-3)GlcNAc(b1-6)GalNAc
# How it was run: as §1
# [5] = molecular target: Fuc(a1-2)[Gal(a1-3)]Gal(b1-4)GlcNAc
# How it was run: as §1
# [6] = molecular target: Fuc(a1-2)[Gal(a1-3)]Gal(b1-4)GlcNAc(b1-2)Man
# How it was run: as §1
# [7] = molecular target: Fuc(a1-2)[Gal(a1-3)]Gal(b1-4)GlcNAc(b1-3)[Fuc(a1-2)[Gal(a1-3)]Gal(b1-4)GlcNAc(b1-6)]GalNAc
# How it was run: as §1
# [8] = molecular target: Fuc(a1-2)[GalNAc(a1-3)]Gal(b1-4)GlcNAc(b1-6)GalNAc
# How it was run: as §1
# [9] = molecular target: Fuc(a1-2)[GalNAc(a1-4)]Gal(b1-4)GlcNAc
# How it was run: as §1
# [10] = molecular target: Gal(a1-4)Gal(b1-4)GlcNAc(b1-2)Man(a1-3)[Gal(a1-4)Gal(b1-4)GlcNAc(b1-2)Man(a1-6)]Man(b1-4)GlcNAc(b1-4)GlcNAc
# How it was run: as §1
# Gal(b1-3)Gal = molecular target: Gal(b1-3)Gal
# How it was run: as §1
# [11] = molecular target: Gal(b1-3)GlcNAc(b1-6)[Gal(b1-3)]GalNAc
# How it was run: as §1
# [12] = molecular target: Gal(b1-3)[Fuc(a1-4)]GlcNAc(b1-2)Man(a1-3)[Gal(b1-3)[Fuc(a1-4)]GlcNAc(b1-2)Man(a1-6)]Man(b1-4)GlcNAc(b1-4)[Fuc(a1-6)]GlcNAc
# How it was run: as §1
# [13] = molecular target: Gal(b1-4)GlcNAc(b1-2)Man(a1-3)[Gal(b1-4)GlcNAc(b1-2)Man(a1-6)]Man(b1-4)GlcNAc(b1-4)GlcNAc
# How it was run: as §1
# [14] = molecular target: Gal(b1-4)GlcNAc(b1-2)Man(a1-3)[GlcNAc(b1-4)][Gal(b1-4)GlcNAc(b1-2)Man(a1-6)]Man(b1-4)GlcNAc(b1-4)GlcNAc
# How it was run: as §1
# [15] = molecular target: Gal(b1-4)GlcNAc(b1-2)[Gal(b1-4)GlcNAc(b1-4)]Man(a1-3)[GlcNAc(b1-4)][Gal(b1-4)GlcNAc(b1-2)[Gal(b1-4)GlcNAc(b1-6)]Man(a1-6)]Man(b1-4)GlcNAc(b1-4)GlcNAc
# How it was run: as §1
# [16] = molecular target: Gal(b1-4)GlcNAc(b1-2)[Gal(b1-4)GlcNAc(b1-6)]Man(a1-6)[GlcNAc(b1-4)][Gal(b1-4)GlcNAc(b1-2)Man(a1-3)]Man(b1-4)GlcNAc(b1-4)GlcNAc
# How it was run: as §1
# [17] = molecular target: Gal(b1-4)GlcNAc(b1-3)Gal(b1-4)GlcNAc(b1-3)Gal(b1-4)GlcNAc(b1-2)Man(a1-3)[Gal(b1-4)GlcNAc(b1-3)Gal(b1-4)GlcNAc(b1-3)Gal(b1-4)GlcNAc(b1-2)Man(a1-6)]Man(b1-4)GlcNAc(b1-4)GlcNAc
# How it was run: as §1
# [18] = molecular target: Gal(b1-4)GlcNAc(b1-3)Gal(b1-4)GlcNAc(b1-3)Gal(b1-4)GlcNAc(b1-3)Gal(b1-4)GlcNAc(b1-2)[Gal(b1-4)GlcNAc(b1-3)Gal(b1-4)GlcNAc(b1-3)Gal(b1-4)GlcNAc(b1-3)Gal(b1-4)GlcNAc(b1-6)]Man(a1-6)[Gal(b1-4)GlcNAc(b1-3)Gal(b1-4)GlcNAc(b1-3)Gal(b1-4)GlcNAc(b1-3)Gal(b1-4)GlcNAc(b1-2)Man(a1-3)]Man(b1-4)GlcNAc(b1-4)[Fuc(a1-6)]GlcNAc
# How it was run: as §1
# [19] = molecular target: Gal(b1-4)GlcNAc(b1-3)Gal(b1-4)GlcNAc(b1-3)Gal(b1-4)GlcNAc(b1-3)Gal(b1-4)GlcNAc(b1-3)Gal(b1-4)GlcNAc(b1-3)Gal(b1-4)GlcNAc(b1-2)Man(a1-3)[Gal(b1-4)GlcNAc(b1-3)Gal(b1-4)GlcNAc(b1-3)Gal(b1-4)GlcNAc(b1-3)Gal(b1-4)GlcNAc(b1-3)Gal(b1-4)GlcNAc(b1-3)Gal(b1-4)GlcNAc(b1-2)Man(a1-6)]Man(b1-4)GlcNAc(b1-4)GlcNAc
# How it was run: as §1
# Gal3S(b1-4)Glc6S = molecular target: Gal3S(b1-4)Glc6S
# How it was run: as §1
# Gal6S(b1-4)GlcNAc6S = molecular target: Gal6S(b1-4)GlcNAc6S
# How it was run: as §1
# GalNAc(a1-3)Gal = molecular target: GalNAc(a1-3)Gal
# How it was run: as §1
# GalNAc(a1-3)GalNAc = molecular target: GalNAc(a1-3)GalNAc
# How it was run: as §1
# GalNAc(b1-3)GalNAc = molecular target: GalNAc(b1-3)GalNAc
# How it was run: as §1
# GalNAc(b1-4)GlcNAc = molecular target: GalNAc(b1-4)GlcNAc
# How it was run: as §1
# [20] = molecular target: GalNAc(b1-4)GlcNAc(b1-2)Man
# How it was run: as §1
# GalNAc(b1-4)GlcNAc6S = molecular target: GalNAc(b1-4)GlcNAc6S
# How it was run: as §1
# GalNAc(b1-6)GalNAc = molecular target: GalNAc(b1-6)GalNAc
# How it was run: as §1
# GlcA(b1-3)Gal = molecular target: GlcA(b1-3)Gal
# How it was run: as §1
binder,measurement,setting,value
Cohesin-marm-DC-ASGPR (protein) LDITSHHHHHHDDLDAVRIKVDTVNAKPGDTVRIPVRFSGIPSKGIANCDFVYSYDPNVLEIIEIEPGDIIVDPNPDKSFDTAVYPDRKIIVFLFAEDSGTGAYAITKDGVFATIVAKVKEGAPNGLSVIKFVEVGGFANNDLVEQKTQFFDGGVNVGDTTEPATPTTPVTTPTTTDDLDAASSKFQRDLVTLRTDFSNFTSNTLAEIQALTSQGSSLQETIASLKAEVEGHKQELQAGASELQEHNKQKAHLGRCPHTCVCPSSFVCVPVHSEILLRVQQLVQDLNKLSCQVAILKNNATTERTCCPINWVEHQGSCYWFSRSGKTWPEAERYCQLENTHLVVINSREEQNFVQAHLGSAYTWMGLSDPEGVWKWVDGTDYSSGFQNWKPGQPDDWQGHGLGGGEDCAHFHPDGRWNDDVCQRSYHWVCEAGLTQASQDSHAS,glycan array binding signal (z-score),[1],-0.267
same,glycan array binding signal (z-score),[2],-0.236
same,glycan array binding signal (z-score),[3],4.84
same,glycan array binding signal (z-score),[4],4.11
same,glycan array binding signal (z-score),[5],-0.282
same,glycan array binding signal (z-score),[6],-0.239
same,glycan array binding signal (z-score),[7],-0.22
same,glycan array binding signal (z-score),[8],4.32
same,glycan array binding signal (z-score),[9],4.11
same,glycan array binding signal (z-score),[10],-0.267
same,glycan array binding signal (z-score),Gal(b1-3)Gal,-0.286
same,glycan array binding signal (z-score),[11],-0.272
same,glycan array binding signal (z-score),[12],-0.265
same,glycan array binding signal (z-score),[13],-0.277
same,glycan array binding signal (z-score),[14],-0.308
same,glycan array binding signal (z-score),[15],-0.268
same,glycan array binding signal (z-score),[16],-0.307
same,glycan array binding signal (z-score),[17],-0.177
same,glycan array binding signal (z-score),[18],-0.272
same,glycan array binding signal (z-score),[19],-0.295
same,glycan array binding signal (z-score),Gal3S(b1-4)Glc6S,-0.141
same,glycan array binding signal (z-score),Gal6S(b1-4)GlcNAc6S,-0.295
same,glycan array binding signal (z-score),GalNAc(a1-3)Gal,4.28
same,glycan array binding signal (z-score),GalNAc(a1-3)GalNAc,-0.266
same,glycan array binding signal (z-score),GalNAc(b1-3)GalNAc,-0.307
same,glycan array binding signal (z-score),GalNAc(b1-4)GlcNAc,4.21
same,glycan array binding signal (z-score),[20],4.13
same,glycan array binding signal (z-score),GalNAc(b1-4)GlcNAc6S,4.56
same,glycan array binding signal (z-score),GalNAc(b1-6)GalNAc,-0.303
same,glycan array binding signal (z-score),GlcA(b1-3)Gal,-0.309
